Drawing on PubChem BioAssay AID1347044 (National Center for Advancing Translational Sciences (NCATS), 2019), this text covers Potency for 5 compounds.

The campaign covered roughly 1,400 compounds. About 1,100 (79%) were called active. Inconclusive results (about 20%) are left out. The call rests on the fitted dose curve. So high a share suggests a set chosen from earlier hits. A selection follows.
Potency means the concentration at half of the fitted maximal effect.

Atrial natriuretic peptide receptor 1 (Homo sapiens), sequence (P16066 whole entry, looked up, the tested form may be a part): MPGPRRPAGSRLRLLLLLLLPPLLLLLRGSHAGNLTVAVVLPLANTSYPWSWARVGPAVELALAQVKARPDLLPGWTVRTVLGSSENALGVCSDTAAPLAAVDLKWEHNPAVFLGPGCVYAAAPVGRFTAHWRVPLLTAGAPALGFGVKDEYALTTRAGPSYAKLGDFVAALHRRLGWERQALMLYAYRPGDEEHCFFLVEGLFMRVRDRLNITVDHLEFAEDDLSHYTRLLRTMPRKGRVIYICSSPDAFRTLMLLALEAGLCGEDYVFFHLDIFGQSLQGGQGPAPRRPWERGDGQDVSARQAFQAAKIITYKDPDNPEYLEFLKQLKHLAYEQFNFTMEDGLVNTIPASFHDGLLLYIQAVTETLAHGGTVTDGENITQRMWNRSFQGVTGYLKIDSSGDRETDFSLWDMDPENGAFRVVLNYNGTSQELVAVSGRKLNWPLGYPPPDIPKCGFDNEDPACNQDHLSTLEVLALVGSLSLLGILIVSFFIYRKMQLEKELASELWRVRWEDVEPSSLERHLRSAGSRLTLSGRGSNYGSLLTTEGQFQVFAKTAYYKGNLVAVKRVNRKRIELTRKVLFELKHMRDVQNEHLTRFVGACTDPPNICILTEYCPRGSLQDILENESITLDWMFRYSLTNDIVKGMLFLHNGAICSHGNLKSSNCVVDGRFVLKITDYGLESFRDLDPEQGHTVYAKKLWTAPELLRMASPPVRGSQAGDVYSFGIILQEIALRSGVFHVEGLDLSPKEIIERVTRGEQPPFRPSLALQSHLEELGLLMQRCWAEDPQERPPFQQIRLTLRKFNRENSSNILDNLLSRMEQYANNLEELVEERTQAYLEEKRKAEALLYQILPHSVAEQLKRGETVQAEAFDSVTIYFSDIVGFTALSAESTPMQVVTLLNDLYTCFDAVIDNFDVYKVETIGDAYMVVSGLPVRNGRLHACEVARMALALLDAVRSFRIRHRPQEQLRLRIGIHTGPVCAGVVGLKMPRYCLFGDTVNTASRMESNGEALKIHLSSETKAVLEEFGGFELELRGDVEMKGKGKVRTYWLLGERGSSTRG

In this assay the target is Atrial natriuretic peptide receptor 1 (Homo sapiens) (UniProt P16066). Briefly: Natriuretic polypeptide receptor (hNpr1) antagonism - Confirmation. Further: nearly all actives have a fitted effect of over 70% in size. The note with it: HEK293 hNpr1 cGMP GloSensor luminescence, ANP-stimulated. Here is the method:
In order to identify small molecular compounds that inhibit the hNpr1 receptor we developed a high-throughput assay to measure inhibition of the guanylate cyclase activity of the receptor. cGMP production was measured using a circular permutated Firefly luciferase (FLuc) enzyme functionally linked to the cGMP binding domain of human phosphodiesterase 5 (GloSensor technology pGS-40F, (Fan, F. et al. 2008). The cGMP-sensor was expressed in human embryonic kidney 293 (HEK-293) cells and FLuc activity was measured after stimulation with hNrp agonist peptide. hNrp agonists activates the receptor's associated guanylyl cyclase (GC) domain producing cGMP which then binds to the GloSensor resulting in FLuc activation, the enzymatic activity of which can be measured as bioluminescence with addition of luciferin substrate. A cytotoxicity counter-screen using the HEK-hNpr1-cGMP-sensor cells was also performed on the follow-up compounds. F. Fan, B. F. Binkowski, B. L. Butler, P. F. Stecha, M. K. Lewis, K. V. Wood, Novel genetically encoded biosensors using firefly luciferase. ACS Chem Biol 3, 346-351 (2008).
PROTOCOL TABLES (as described by Inglese J, Shamu CE and Guy RK. 2007) SEQUENCE No. (e.g., 1, 2, 3, etc.); PARAMETER (e.g., Cells, Incubation, Reagent, etc.); VALUE and DESCRIPTION. GLOSENSOR PROTOCOL 1. Cells. Seed 1500 HEK293 cGMP-sensor cells expressing hNpr1 per well in 4uL into Greiner 1536-well white/solid bottom high base, tissue culture-treated plates. 2. Incubation. Incubate plated cells at 37C in 5% CO2, 95% RH overnight. 3. Reagent. Add 1uL per well GloSensor reagent from Promega (2% final concentration) or CO2 independent media vehicle control to respective columns of Greiner 1536-well plates. 4. Incubation. Incubate plated cells at room temperature for 2 h, protect from light. 5. Compounds. Library compounds and A-71915 control added at 23 nL per well, transferred by Pin Tool. 6. Incubation. Incubate plated cells for 30 min. at room temperature, protect from light. 7. Detector. GloSensor baseline pre-read luminescence measured using CCD-based camera (Viewlux). 8. Compound. Add 1uL of hNppA peptide to 0.1 nM final concentration to stimulate hNpr1 or CO2 independent media as vehicle control. 9. Incubation. Incubate treated cells at room temperature for 20 min., protect from light. 10. Detector. GloSensor post-hNppA luminescence measured using CCD-based camera (Viewlux). NOTES (numbers refer to Sequence numbers above) 1. HEK293 cells expressing hNpr1 and GIP/pGS-40F grown to 85-95% confluence (48-72 h) in T175 culture flasks (CO2 independent media supplemented with 10% FBS, 1% Pen/Strep antibiotics and 1 ug/mL puromycin). Trypsinize and harvest cells from T175 culture flasks and filter through 40 um cell strainer. Cells counted with Invitrogen Countess (30,000,000 - 50,000,000 cells/flask). Cells diluted to a final concentration of 375 cells/uL in CO2 independent media and a Millipore multidrop used to dispense 1500 cells per well (4uL/well) into 13 1536-well Greiner White/Solid bottom, high base tissue-culture treated (TC) plates and one Aurora 1536-well Black/Clear bottom, low base, TC plate (for visual inspection of cell health throughout the duration of the assay). 2. Cells incubated overnight at ambient temperature, 24 h. at 37C in 95% RH incubator protected from light, covered with metal lid with gas-exchange holes. 3. […]
Take `COc1cc2c(cc1OCc1ccncc1)NC(=O)C21CCN(c2ncc(F)cn2)CC1`: the Potency is 39.6 µM (active).

For the compound `COc1cc2c(cc1Oc1cccc(N(C)C)c1)NC(=O)C21CCN(Cc2ccccn2)CC1`, the Potency is 21.7 µM (active).

For the compound `COc1cc2c(cc1Oc1cccc(N(C)C)c1)NC(=O)C21CCN(c2cnccn2)CC1`, the Potency is 21.7 µM (active).

With `CCC(CC)c1cc([C@H]2CN3CC[C@H]2C[C@@H]3CNC(=O)NCc2ccccc2)nc(-c2ccncc2)n1`, the Potency was 19.3 µM (active).

For the compound `COc1cc2c(cc1Oc1cccc(N(C)C)c1)NC(=O)C21CCN(CCC(C)C)CC1`, the Potency was 35.3 µM (active).
